For 100 compounds, Potency results are on record in PubChem BioAssay AID540317 (National Center for Advancing Translational Sciences (NCATS), 2011).

Among all 390,000 compounds or so, about 2,200 (0.56%) were called active. A call without a number means that no potency is given here. Roughly 3% stayed inconclusive and do not appear here. The call rests on the fitted dose curve; in most records, active means well fitted inhibition curve with a large enough effect; inconclusive means small, poorly fitted or top-dose-only effect; inactive means no such curve, though single readings can be large or run the other way. Many of the other results were omitted from the sample, so actives are more common in it than they were.
Potency means the concentration at half of the fitted maximal effect.

Sequence of Chromobox protein homolog 1 (Homo sapiens) (P83916 whole entry, looked up): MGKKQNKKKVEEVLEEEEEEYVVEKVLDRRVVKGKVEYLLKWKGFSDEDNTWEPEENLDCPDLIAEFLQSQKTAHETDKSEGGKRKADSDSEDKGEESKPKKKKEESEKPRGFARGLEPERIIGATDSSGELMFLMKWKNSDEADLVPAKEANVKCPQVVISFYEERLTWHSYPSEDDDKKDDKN

The target in the test is Chromobox protein homolog 1 (Homo sapiens) (UniProt P83916). Nature of the test: HTS for Inhibitors of HP1-beta Chromodomain Interactions with Methylated Histone Tails. Further: nearly all actives have a fitted effect of over 70% in size. As to conditions: AlphaScreen HP1-beta / biotin-H3K9me3 peptide binding; series mostly up to 114 µM. In a few lines:
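HP1-beta protein (50 nM final) preincubated 30 min at room temperature with biotinylated H3(1-18)K9me3 peptide (50 nM) in PBS pH 7.4, 0.01% Tween-20, then compound added for 30 min. AlphaScreen streptavidin donor/nickel chelate acceptor beads (10 ug/mL final), 30 min dark, luminescence read.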
On the technique in general: In Alpha technology, singlet oxygen from a donor bead excites a nearby acceptor bead.
For `COC(=O)C(CC(C)C)NS(=O)(=O)c1cc(Br)ccc1Br` (stereo not given), the Potency entry is “inactive”. Under `CC(C)OC(=O)c1ccc(NCc2cc(O)ccc2O)cc1Cl` stands 39.8 µM (active); under `CCCC(=O)NC(=S)Nc1ccc(CN2CCOCC2)cc1`, “inactive”; under `CCOc1ccc(S(=O)(=O)NCCC(=O)NCC2CCCO2)cc1` (stereo not given), “inactive”.

For `COc1ccc(CCNC(=O)c2ccc(CSCc3ccc(C)cc3)o2)cc1OC`, the Potency entry was “inactive”. Then `CCCSc1ncc(Cl)c(C(=O)Nc2c(C(=O)Nc3ccccc3)oc3ccccc23)n1`, with “inactive”; and `Cc1nc(N2CCOCC2)c2c(C(=O)NCc3cccc(Cl)c3)c(C)oc2n1`, with “inactive”. Then `O=C(OC12CC3CC(CC(C3)C1)C2)c1ccc(NCc2cc(O)ccc2O)cc1`, with 70.8 µM (active); and `CC1CC(C)CN(c2oc(-c3ccc(OCc4ccc(Cl)cc4)cc3)nc2C#N)C1` (stereo not given), with “inactive”.

Regarding `COc1ccc(NC(=O)c2sc3nc[nH]c(=O)c3c2C)cc1`, the Potency result is “inactive”.

Take `CCOc1cccc(CC(=O)N2CCc3c([nH]c4ccccc34)C2c2ccc(F)cc2)c1OCC` (stereo not given): the Potency entry is “inactive”. Then `O=C(NCc1ccc2c(c1)CCN2C(=O)c1ccccc1)Nc1cc(F)ccc1F`, with “inactive”. Then `O=C(Cn1ncn2nc(-c3cccs3)cc2c1=O)NCc1cccc(Br)c1`, with “inactive”.

As for `CN1CCN(C(CNC(=O)c2ccccc2F)c2ccc3c(c2)OCO3)CC1` (stereo not given), the Potency result is “inactive”. Then `Cc1ccc(CSCC2Nc3ccc(C(=O)N4CCN(c5ccc(F)cc5)CC4)cc3NC2=O)cc1` (stereo not given), with 20 µM (active); and `O=C(CN1CCN(c2ncc(C(F)(F)F)cc2Cl)CC1)Nc1ccc2c(c1)OCO2`, with “inactive”; and `CN(Cc1ccccc1)C(=O)c1cn(C)c2ccc(S(=O)(=O)N(C)C3CCCCC3)cc2c1=O`, with “inactive”. Then `CCOC(=O)N1CCN(C(c2cccnc2)c2ccc3cccnc3c2O)CC1` (stereo not given), with 8.91 µM (active). Under `COc1ccc(CN2CCC(=O)c3ccccc3S2(=O)=O)cc1` stands “inactive”.

Turning to `Cc1ccc(CNC(=O)CSc2c(C)cnc3c2c(=O)n(C)c(=O)n3C)cc1`, the Potency entry was “inactive”.

On to `COc1ccc(Cn2c(=O)[nH]c3cc(C(=O)N4CCN(C(=O)c5ccco5)CC4)ccc3c2=O)cc1`, for which the Potency entry is “inactive”. Then `COc1ccccc1CN1CCC(CNC(=O)c2cnn(-c3cccc(Cl)c3)c2C2CCN(C(=O)OC(C)(C)C)CC2)CC1`, with “inactive”; and `Cc1ccc(-c2cn3c(n2)sc2cc(C(=O)NCCCc4ccccc4)ccc23)cc1`, with “inactive”. Under `CCCCNC(=S)N/N=C1\CCCCc2ccccc21` stands “inactive”; under `Cc1nn(C)cc1/C=C1\CCC/C(=C\c2cn(C)nc2C)C1=O`, “inactive”. Then `Oc1c(CN2CCOCC2)ccc(CN2CCOCC2)c1O`, with 15.8 µM (active); and `C=CCN(CC=C)CCOc1ccccc1[N+](=O)[O-]`, with 39.8 µM (active); and `COc1ccc(CCNC(=O)CCCCn2c(=O)c3ccccc3n(Cc3ccccc3)c2=O)cc1OC`, with “inactive”. Regarding `COc1ccc(NC(=O)N2CCCC(C(=O)Nc3ccccc3OC)C2)cc1` (stereo not given), the Potency result was “inactive”. Then `CCn1c2ccccc2c2nnc(N3CCN(c4cc(C)ccc4C)CC3)nc21`, with “inactive”.

Consider `COc1ccc(/C=C2/C(=O)OCc3cc(OC)c(OC)cc32)c(OC)c1`, for which the Potency result was “inactive”. Under `CCOc1ccc(Nc2nc(Cc3nnc(SCC(=O)NC4CCCC4)n3C)cs2)cc1` stands “inactive”; under `Clc1ccccc1CSc1nncn2c1cc1occc12`, “inactive”. Under `O=C1CSC(=S)N1/N=C/c1ccc(O)c([N+](=O)[O-])c1` stands 39.8 µM (active); under `COC(=O)C1=C(C)N(c2ccc(C)cc2)/C(=C/c2ccc(O)cc2)C1=O`, “inactive”. Then `Cc1ccc(C(=O)Nc2nc(-c3ccccc3)ns2)cc1`, with “inactive”; and `COc1ccc(C(=O)COC(=O)C(O)c2ccccc2)c(OC)c1` (stereo not given), with “inactive”. For `CCS(=O)(=O)c1cc([N+](=O)[O-])c(Sc2ccccc2N)s1`, the Potency was 39.8 µM (active).

For `CCN(Cc1ccccc1)S(=O)(=O)c1ccc2c(c1)CCCN2C(C)=O`, the Potency entry is “inactive”.

With `COC(=O)c1cc(NC(=O)CCS(=O)(=O)c2cc(Br)cc3c2N(C(=O)C2CC2)CC3)cc(C(=O)OC)c1`, the Potency result was “inactive”. Then `CCOc1ccccc1NC(=O)CSc1ncc(S(=O)(=O)c2ccc(C(C)(C)C)cc2)c(=O)[nH]1`, with “inactive”; and `Cc1cccc(N2CCN(C(=O)Cn3ncc4c5ccccc5n(C)c4c3=O)CC2C)c1` (stereo not given), with “inactive”; and `Cc1cc(C)cc(C(=O)N2CCN=C2SCc2ccc([N+](=O)[O-])cc2)c1`, with “inactive”. In the case of `CN(C)C(=O)CSc1n[nH]c(-c2ccco2)n1`, the Potency entry is “inactive”. Then `COc1ccc(S(=O)(=O)Nc2cc3c(C(=O)OC(C)C)c(C)oc3c3ccccc23)cc1`, with “inactive”. Turning to `CCCC1CCC(=NNC(=S)NCCc2ccccc2)CC1` (stereo not given), the Potency was 44.7 µM (active). Under `COc1ccc(-c2nc3scc(CCNS(=O)(=O)c4cc(F)ccc4OC)n3n2)cc1OC` stands “inactive”; under `COc1ccc(S(=O)(=O)NCC(c2ccc(N(C)C)cc2)N2CCCC2)cc1` (stereo not given), “inactive”; under `C[n+]1ccccc1C1CCCC/C1=N\Nc1ccc([N+](=O)[O-])cc1[N+](=O)[O-]` (stereo not given), “inactive”. Under `CCCn1c2ccccc2c2cnn(CC(=O)N(C)c3ccccc3CC)c(=O)c21` stands “inactive”; under `COc1ccc(C(=O)Nc2c(Cl)cc(Cl)cc2C(=O)N2CCC(C)CC2)cc1`, “inactive”. Under `COc1ccc(/C=C/C(=O)c2cc(Br)ccc(=O)c2O)cc1` stands 50.1 µM (active); under `CCC(=O)N1CCc2cc(S(=O)(=O)NC(C(=O)Nc3ccc(C(C)=O)cc3)C(C)C)ccc21` (stereo not given), “inactive”. In the case of `COc1ccc(OC)c(NC(=O)CSC2=Nc3ccccc3C3=NC(CC(=O)NCc4ccc(F)cc4)C(=O)N23)c1` (stereo not given), the Potency result was “inactive”. Then `O=c1ccc2c(-c3ccccc3S(=O)(=O)O)c3ccc(O)c(O)c3oc-2c1O`, with 1 µM (active). Then `CCCNC(=O)C1CCN(c2nc3ccc(C)cc3[nH]2)CC1`, with “inactive”; and `Cc1ccccc1C(=O)N(Cc1ccc(N(C)C)cc1)CC1CCCO1` (stereo not given), with “inactive”. As to `C=CCNC(=O)c1ccc2nc(-c3ccco3)c(-c3ccco3)nc2c1`, the Potency entry was “inactive”. Regarding `Cc1ccc(Cl)cc1N(C)C(=O)Cn1nc(Cc2cccnc2)c2ccccc2c1=O`, the Potency result is “inactive”.

On to `CCOc1ccc(Nc2nc3c(S(=O)(=O)c4cccc(Cl)c4)nnn3c3ccsc23)cc1`, for which the Potency entry is “inactive”.

Turning to `COc1ccc(-c2nc(SCC(=O)N3CCCCC3C)n[nH]2)cc1` (stereo not given), the Potency entry is “inactive”.

Turning to `CCN1C(=O)c2ccccc2Sc2ccc(NC(=O)Cc3ccc(OC)cc3)cc21`, the Potency result was “inactive”. `CCOC(=O)C1=C(c2ccc(OC)cc2)C(=O)c2ccccc2C1=O`: the Potency is 31.6 µM (active). Under `CC1CCc2noc(NC(=O)c3ccc([N+](=O)[O-])cc3)c2C1` (stereo not given) stands “inactive”.

In the case of `O=C(NC1CC(=O)N(c2ccc(F)cc2)C1)C1CCCCC1` (stereo not given), the Potency entry is “inactive”. Take `Cc1ccc(NC(=O)c2ccc3[nH]c(C)cc(=O)c3c2)c(C)c1`: the Potency result was “inactive”. Regarding `C=C1CCN(C(CC(C)C)C(=O)NCc2cc(OC)c(OC)c(OC)c2)S(=O)(=O)c2ccccc21` (stereo not given), the Potency result is “inactive”. Then `COc1ccc2c(c1)c(=Cc1ccc(N(C)C)cc1)c1cc(-c3ccccc3)[n+](C)n12`, with 39.8 µM (active); and `COc1ccc(Cc2nnc(SCC(=O)c3cccc([N+](=O)[O-])c3)n2C)cc1`, with “inactive”; and `Cc1ccc(Cl)cc1NC(=O)/C(C#N)=C\c1cn(Cc2ccc(F)cc2)c2ccccc12`, with “inactive”. Then `CCCCC(=O)OC1=CN(Cc2ccccc2)S(=O)(=O)c2ccccc21`, with “inactive”; and `CCc1ccccc1N1C(=O)CN(S(=O)(=O)CC)CC1(C)C(=O)NC1CCCCC1` (stereo not given), with “inactive”. Then `O=C(Nc1ccc(CSc2ccccc2)cc1)c1ccc(CN2CCOCC2)cc1`, with “inactive”; and `Cn1nnc2c(N3CCN(c4ccccc4)CC3)ncnc21`, with “inactive”. Regarding `Cc1ccc(Cc2nc3ccccc3nc2SCC(=O)Nc2cccc(C(F)(F)F)c2)cc1`, the Potency result is “inactive”. Under `Cc1ccc2c(c1)N(C(=O)Nc1ccc(Br)cc1F)CCO2` stands “inactive”; under `COc1ccc(Cn2c(=O)sc3ccccc32)cc1OC`, “inactive”. Then `CCN(CC)CCNC(=O)Cn1ncc2c3ccccc3n(Cc3ccccc3C)c2c1=O`, with “inactive”; and `COc1cccc(-c2nc(S(=O)(=O)c3ccc(C)cc3)c(NCc3ccccc3)o2)c1`, with “inactive”; and `O=C(Nc1cc2c3c(c1)C1CCCC1CN3CC1CCCC21)c1ccc([N+](=O)[O-])cc1` (stereo not given), with 11.2 µM (active). Under `COc1ccccc1-c1nnc(C2CCN(C(=O)c3ccc(Cl)cc3)CC2)o1` stands “inactive”; under `Cc1ccccc1CSc1nc(-c2ccccc2)nc2c1Cc1c(CO)cnc(C)c1O2`, “inactive”; under `O=C1CC(c2ccccc2)CC2=C1C(c1ccco1)n1nc(C(F)(F)F)nc1N2` (stereo not given), “inactive”. With `CC(Sc1oc(-c2ccco2)nc1S(=O)(=O)c1ccc(Br)cc1)c1ccccc1` (stereo not given), the Potency entry is “inactive”. In the case of `Cc1ccc(S(=O)(=O)N2CCN(c3nc(-n4cnc5ccccc54)nc4ccccc34)CC2)cc1`, the Potency entry is “inactive”. Consider `COc1ccc(CCNC(=O)c2ccc(-n3c(C)cc4c3CCCC4)cc2)cc1OC`, for which the Potency entry is “inactive”. Then `COc1ccc(C2CC(=O)N(Cc3ccccc3C)c3c2c(C)nn3-c2nc(C)cc(C)n2)c(OC)c1` (stereo not given), with “inactive”; and `CCCN1CCC(=O)N(C(CSc2ccc(C)cc2)Cc2ccccc2)CC1` (stereo not given), with “inactive”. Then `CCOc1ccc(NC(=O)CCc2c(C)nn(-c3ccc(N4CCCC4)nn3)c2C)cc1`, with “inactive”. Then `COC(=O)/C=C\C(=O)Nc1cccc([N+](=O)[O-])c1`, with 10 µM (active). Regarding `O=C(NCCCO)c1nn(-c2ccc(Cl)cc2)nc1CO`, the Potency result is “inactive”.

As for `COc1ccc(C)cc1N(C)C(=O)c1c(C)oc2ncnc(N3CCOCC3)c12`, the Potency result is “inactive”. Under `COCCNC(=O)Nc1ccc2nc(-c3ccco3)c(-c3ccco3)nc2c1` stands 8.91 µM (active). Under `CCc1cnc2c(c1SCC(=O)N1CCC(C)CC1)c(=O)n(C)c(=O)n2C` stands “inactive”; under `O=C(NC1=CC(=O)c2ccccc2C1=O)c1ccccc1`, 22.4 µM (active). For the compound `CCOC(=O)C1Nc2ccc(C(F)(F)F)cc2C2C=CCC12` (stereo not given), the Potency result is “inactive”.

With `CCOc1ccc(CNC(=O)Cn2cc3c(n2)-c2c(oc(C(=O)N4CCCC4)c2C)CC3)cc1`, the Potency entry is “inactive”. Take `CCOc1ccc(NC(=O)CSc2nnc3c(n2)[nH]c2ccc(S(=O)(=O)N4CCOCC4)cc23)cc1`: the Potency entry is “inactive”.

In the case of `C=C(C)C(=O)Nc1cccc(C2=NOC3(C2)C[C@H](C(N)=O)N(C(=O)C(c2ccccc2)c2ccccc2)C3)c1` (stereo not given in full), the Potency is 12.6 µM (active). Then `Oc1c(Br)cc(/C=N/NC(=S)NCC2CCCO2)cc1Br` (stereo not given), with “inactive”.
